Assay results reported in PubChem BioAssay AID827 (SRMLSC, 2007).
The whole screen tested about 140,000 compounds, of which about 1,700 (1.2%) were called active. The entries come from a sample that favours actives as a whole. Unmarked numbers belong to inactive results.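 The calls were made as follows: active = viability at or below a set limit, 4 SD under the median of all tested compounds (cut at about 3.7% in these data); inactive = the rest.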

experiment: growth suppression of PTEN-null HCT116, primary screen, cell-based, CellTiter-Glo (AID 827); conditions: 60 h, at 10 µM, hits give low values;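 also: PTEN knockout HCT116 line with beta catenin targeted HCT116 as companion control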

Structure (SMILES)	viability
O=C(CC(=O)Nc1ccc(Cl)c(Cl)c1)N/N=C/c1ccc(O)cc1	86.7%
CN1CCN(CC(=O)Nc2sc3c(c2C#N)CCC(C(C)(C)C)C3)CC1 (configuration not stated)	3.39% (active)
C=CCNC(=O)COC(=O)c1ccccc1C(=O)N(C)C1CCCCC1	92.8%
COc1cccc(/C=N\NC(=O)C2=NNC(=O)C2C)c1O (configuration not stated)	48.4%
COc1ccccc1OCC(=O)OCn1c(SC)nnc(C)c1=O	98.3%
N=C(N)SCc1cccc2ccccc12	87.8%
Oc1c(CN2CCN(c3ccc(F)cc3)CC2)cc(Cl)c2cccnc12	4.32%
O=C1OC(c2ccc(Cl)cc2)=N/C1=C\c1cccnc1	90.6%
CCOc1ccc(C(=O)NC(=S)Nc2ccc(N3CCOCC3)c(Cl)c2)cc1[N+](=O)[O-]	70.2%
COc1cc(/C=C2\SC(=S)N(Nc3ncc(C(F)(F)F)cc3Cl)C2=O)cc(OC)c1OC	88.8%
O=C(Nc1ccccc1F)c1ccccc1-c1ccccc1	87%
CCOC(=O)c1c(/N=C/c2cc(C)ccc2O)sc2c1CCC2	91.9%
CC(C)(C)C(=O)N1CCC[C@@]1(CO)C(=O)O	93.1%
CCC1CCc2c(sc(NC(C)=O)c2C#N)C1 (configuration not stated)	95.5%
CCOC(=O)C1=C(C)Nc2nc3ccccc3n2C1c1cccs1 (configuration not stated)	90.1%
COC(=O)CN1C(=O)C(O)=C(C(C)=O)C1c1ccc([N+](=O)[O-])cc1 (configuration not stated)	96.7%
CCOC(=O)/C(N=Nc1cc(C(=O)O)cc(C(=O)O)c1)=C(\O)CCl	101%
Cc1ccc(/C=C/C(=O)Nc2cc(S(=O)(=O)N3CCCCCC3)ccc2OCC(F)(F)F)o1	75.3%
CN1CCN(CCCNC(=O)c2cc3c(=O)oc4ccccc4c3s2)CC1	109%
Cc1c(Cl)cnc(NC(=O)COC(=O)c2ccc(S(=O)(=O)NCc3ccco3)cc2)c1Cl	85.2%
O=C(Nc1ccccc1)/C(=C/c1ccc([N+](=O)[O-])cc1)NC(=O)c1ccccc1	95.2%
CC1=CC(C)(C)Nc2ccc(OC(=O)C(Cc3ccccc3)N3C(=O)C4CCCCC4C3=O)cc21 (configuration not stated)	45.7%
O=C(Cn1cnc2ccccc21)N/N=C/c1ccco1	97.9%
COc1ccccc1N1CCN(Cc2nnnn2CCc2ccccc2)CC1	104%

Structure (SMILES)	viability
COC(=O)CN1C(C)=Nc2ccc(Br)cc2C1c1ccccc1 (configuration not stated)	0.62% (active)
CCOC(=O)/C(=C\c1ccc([N+](=O)[O-])cc1)C(=O)c1cc(C(C)=O)c(Nc2ccccc2)s1	1.45% (active)
CCCc1nc2c([nH]1)C(c1cccnc1)C(C#N)=C(N)O2 (configuration not stated)	98.7%
CCN1/C(=C/c2ccc3ccc(C)cc3[n+]2CC)Sc2ccccc21	2.61% (active)
O=C(Cc1ccccc1)NNS(=O)(=O)c1ccc([N+](=O)[O-])cc1	101%
O=[N+]([O-])c1ccc(N2CCN(S(=O)(=O)c3ccccc3)CC2)cc1N1CCc2ccccc2C1	89.4%
Cc1cc(C)cc(NC(=S)NCc2ccc(F)cc2)c1	78.2%
CCCC(=O)Nc1ccc(C(=O)N/N=C/c2ccc[nH]2)cc1	80.1%
COC(=O)NNC(=O)C1CCC(C)CC1 (configuration not stated)	97%
c1ccc2c(c1)C(=NC1CCCCC1)NC2=NC1CCCCC1	1.88% (active)
Cc1ccc(S(=O)(=O)N2CCC(C(=O)N[C@@H](C)C(=O)NCc3ccco3)CC2)cc1	102%
CCC(CC)C(=O)N1CC(=O)Nc2ccc(Br)cc2C1c1ccccc1 (configuration not stated)	71.6%
CCOCCCNC(=O)C(=O)NCCCOCC	102%
CSc1nc(-c2ccccc2)nc(C(Cl)Cl)n1	2.06% (active)
CCOc1ccc(NC(=O)CCC(=O)N/N=C/c2ccc([N+](=O)[O-])s2)cc1	6.05%
O=C(NCc1ccc(Cl)c(Cl)c1)c1cccnc1	100%
Cc1c(C(=O)NCCCc2ccccc2)cccc1[N+](=O)[O-]	44.8%
CC(Sc1nnc2c(n1)C1CCC2(C)C1(C)C)C(=O)Nc1ccccc1 (configuration not stated)	87.5%
Cc1cccc(C)c1NC(=O)C(c1ccccc1)N1CC(=O)Nc2ccccc21 (configuration not stated)	66%
O=C(COC(=O)[C@H](Cc1ccccc1)NC(=O)c1cccs1)Nc1cc(F)ccc1F	91.4%
Cc1ccc(C(=O)N2CC(=O)Nc3ccccc32)o1	100%
CC(=O)N1CCN(c2cccc(C)c2C)CC1	98%
Cc1[nH]c2ccccc2c1C(=O)COC(=O)C(C)C	112%
CCOC(=O)c1c(C)[nH]c(=S)c(C#N)c1-c1ccccc1	102%

Structure (SMILES)	viability
CC(C)=C(NC(=O)c1ccccc1)C(=O)N/N=C(\C)c1ccccc1O	88.4%
COC(=O)Cc1ccc(NC(=S)NCc2ccc(Cl)cc2)cc1	83.4%
O=C(O)c1ccccc1-c1ccccc1C(=O)Nc1cccc2ccccc12	96%
O=C(CN1CCN(S(=O)(=O)c2ccc(Br)cc2)CC1)Nc1ccccc1C(=O)c1ccccc1	64.5%
CCC(=O)Nc1ccc(C(=O)Nc2ccc3c(c2)C(=O)N(CC2CCCO2)C3=O)cc1 (configuration not stated)	107%
O=[N+]([O-])c1c(NCCO)cc(Sc2nc3ccccc3s2)c2nonc12	1.48% (active)
Cc1cc(F)ccc1S(=O)(=O)N1CCCOC1CNC(=O)C(=O)NCCC1=CCCCC1 (configuration not stated)	93.5%
CCCNC(=O)NC(=O)COC(=O)CC(NC(N)=O)c1ccc(Cl)cc1 (configuration not stated)	103%
O=C(Nn1c(-c2ccc(Cl)cc2)nc2ccccc2c1=O)c1cccnc1Cl	102%
CCCCCC(=O)Nc1ccc(C(=O)N/N=C/c2ccc([N+](=O)[O-])cc2)cc1	1.62% (active)
O=C(Cn1c(-c2ccccn2)nc2ccccc21)NCCN1CCOCC1	102%
O=C(CN1C(=O)C2C3CCC(C3)C2C1=O)Oc1ccc2ccccc2c1 (configuration not stated)	86%
CCOC(=O)c1cccnc1NC(=O)c1ccncc1	101%
CCOc1cc(/C=N/NC(=O)OC)ccc1OCCSc1ccc(Cl)cc1	93.7%
CCOc1cc(N2CCOCC2)c(OCC)cc1NC(=O)COc1cccc2cccnc12	3.59% (active)
O=C1NC(c2ccccc2)CCC1(Cl)Cl (configuration not stated)	95.3%
COc1ccc(O[C@H]2C=C[C@@H](c3ccccc3)O[C@@H]2CO/N=C/C[C@@H]2C=C[C@H](OC(C)=O)[C@@H](COC(C)=O)O2)cc1	85%
Cc1ccc(Cl)cc1N1CCN(C(=O)c2cccc3c(=O)c(C)c(-c4ccccc4)oc23)CC1	1.24% (active)
COc1ccc(OCc2cn3c(C)cc(C)nc3n2)cc1	99.6%
COc1ccccc1C(=O)Nn1c(-c2cccs2)nc2ccccc2c1=O	95%
CCN(CC)CCOc1ccc2c(c1)C(=NNC(=O)c1ccccn1)c1cc(OCCN(CC)CC)ccc1-2	0.61% (active)
COc1cccc(/C=N/Nc2ncc(C(F)(F)F)cc2Cl)c1O	2.37% (active)
CCCc1cc(-c2nc(-c3ccc(C)cc3)cs2)ccn1	26.2%
CCCCOc1ccc(C(=O)NCc2ccncc2)cc1	70.3%
